Laboratory results: PubChem BioAssay AID602420 (Johns Hopkins Ion Channel Center, 2012)
The whole screen tested about 2,300 compounds, of which about 430 (19%) were called active.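 How the source made its calls: active means remaining agonist calcium response no higher than 100% minus 3 SD of agonist-only control wells, with starting fluorescence near control levels; inactive means the rest.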 The list is a sample of the results.

These compounds were tested against Mas-related G-protein coupled receptor member X1 (Homo sapiens) (UniProt Q96LB2) (assay: MrgX1 receptor antagonists, duplicate retest, confirmation, HEK293 cells, Fluo-4 calcium flux (AID 602420)). Details: MrgX1-HEK293, BAM8-22 calcium flux, at 10 µM; hits give low values.
Chain of Mas-related G-protein coupled receptor member X1 (Homo sapiens) (Q96LB2 whole entry, looked up): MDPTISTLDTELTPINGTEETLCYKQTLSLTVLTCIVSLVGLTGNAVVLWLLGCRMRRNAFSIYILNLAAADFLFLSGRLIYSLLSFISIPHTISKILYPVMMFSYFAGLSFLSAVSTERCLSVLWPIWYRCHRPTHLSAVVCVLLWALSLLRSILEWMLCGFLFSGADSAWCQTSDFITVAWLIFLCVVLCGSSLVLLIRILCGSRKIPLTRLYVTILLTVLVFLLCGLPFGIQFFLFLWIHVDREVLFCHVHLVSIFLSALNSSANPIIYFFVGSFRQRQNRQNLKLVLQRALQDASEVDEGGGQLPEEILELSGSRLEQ

SMILES | remaining BAM8-22 calcium response % of control (hits give low values)
COc1cc(CCC(=O)Nc2ccncc2Cl)cc(OC)c1OC | inactive
O=C(NC1CCCCC1)C1c2ccccc2C(=O)N1Cc1ccco1 (stereo unspecified) | inactive
CCc1ccc2nc3sc(C(=O)Nc4nnc(CC)s4)c(N)c3cc2c1 | inactive
C=CCNC(=O)c1csc(-c2ccccc2)n1 | inactive
Cc1ccc(Cc2cnc(N)s2)o1 | inactive
COCc1nnc(NC(=O)c2ccc3c(c2)OCO3)s1 | inactive
CCOC(=O)CNC(=O)CSc1nc2cccnc2n1CC | inactive
O=C(C1CCN(S(=O)(=O)c2cnc[nH]2)CC1)N1CCN(Cc2ccc3c(c2)OCO3)CC1 | inactive
O=C1CCCN1CCCNC(=S)Nc1ccc(F)c(Cl)c1 | 67.5% (active)
CCCCC(=O)Nc1ccc2c(c1)C(=O)NC2=O | inactive
CN(CC(=O)Nc1ccccc1Cl)C(=O)COc1cccc2c1OC(C)(C)C2 | inactive
CC(=O)N(C1=C(Cl)C(=O)c2ccccc2C1=O)c1ccc(C(=O)O)cc1 | inactive
Cc1nn(-c2ccccc2)c(C)c1NC(=O)COc1ccc(Cl)cc1Cl | inactive
CCN(CC)c1ccc(C2C3CCCCC3(O)CCN2CC(=O)Nc2ccccc2)cc1 (stereo unspecified) | inactive
CC(Oc1ccc(F)cc1)C(=O)Nc1ccccc1C(=O)NC1CC1 (stereo unspecified) | inactive
CCc1cc(=O)oc2cc(C)cc(OCC(=O)N3CCC[C@@H]3C(=O)O)c12 | inactive
CN(c1cccc(NC(=O)Nc2ccc(Cl)cc2)c1)S(C)(=O)=O | 44.9% (active)
CCOC(=O)Nc1ccc2c(c1)N(C(=O)CCN1CCN(CCO)CC1)c1ccccc1CC2 | inactive
Cc1ccc2nc(-c3ccc(NC(=O)CN(C)S(=O)(=O)c4ccccc4)cc3)sc2c1 | inactive
CC(C)NC(=S)Nc1cccc2cnccc12 | 82.2% (active)
CN1C(CC(=O)Nc2ccc(Br)cc2)c2ccccc2CC1(C)C (stereo unspecified) | inactive
CCSc1nsc(NC(=O)Nc2cccc(C(C)=O)c2)n1 | inactive
Cc1nn(-c2ccccc2)c2c1C(c1ccc(F)cc1)C(C#N)=C(N)O2 (stereo unspecified) | inactive
Cc1nccn1CCC1CCCCN1C(=O)CCc1nnc(-c2ccsc2)o1 (stereo unspecified) | inactive

SMILES | remaining BAM8-22 calcium response % of control (hits give low values)
O=C(CSc1nncn1-c1cccnc1)N1CCOCC1 | inactive
C=CCNC(=O)c1cc(-c2ccccc2O)on1 | 84.3% (active)
Cc1cccc(-n2c(Cc3cc(=O)[nH]c(=O)[nH]3)nnc2SC(C)C)c1 | inactive
COc1ccccc1Oc1nc(-c2cccnc2)nc2ccccc12 | inactive
CCOC(=O)c1c(C)[nH]c(=S)c(C#N)c1-c1ccccc1 | inactive
O=C(Cn1c(-c2cncs2)nc2ccccc21)NC1CCCC1 | inactive
FC(F)(F)c1cc(-c2cccs2)nc(NCc2ccco2)n1 | inactive
CCN(CC)CC(=O)Nc1nn(-c2ccccc2)nc1C(N)=O | inactive
CCS(=O)(=O)c1ccc2c(c1)N(S(=O)(=O)c1ccccc1)CC(C(=O)O)O2 (stereo unspecified) | inactive
CCCCOC(=O)CNc1nnc(SCC(=O)OCC)[nH]c1=O | 70.5% (active)
CC(=O)Nc1ccc(OC(=O)COc2ccc(Br)cc2)cc1 | inactive
CCOc1ccccc1C1CC(c2ccc(Cl)cc2)Nc2nc(N)nn21 (stereo unspecified) | inactive
CCOC(=O)C1=C(O)/C(=C/c2cc(C)n(-c3ccccc3)c2C)N=C1C | inactive
C(=N\n1cnnc1)/c1cccnc1 | inactive
CCNC(=O)c1c(O)c2cccc3c2n(c1=O)CC3 | inactive
Cc1ccc(CS(=O)(=O)c2ncc(Cl)c(C(=O)Nc3nnc(C)s3)n2)cc1 | 81.2% (active)
CCOc1ccc(C(=O)NC2CCN(S(=O)(=O)CC)CC2)cc1 | inactive
CCOC(=O)Cc1csc(SCc2cc(=O)oc3cc(O)ccc23)n1 | 85.3% (active)
Cc1cc(C)cc(NC(=S)NCCc2c[nH]c3ccccc23)c1 | inactive
Cc1cc(=O)oc2cc(NC(=O)C3CC(=O)N(Cc4ccccc4)C3)ccc12 (stereo unspecified) | inactive
COc1cccc(CCNC(=O)COc2cccc3c2OC(C)(C)C3)c1 | inactive
c1ccc(-c2[nH]ncc2-c2nc3ccccc3[nH]2)cc1 | inactive
CCOC(=O)c1c(NC(=O)CSc2cn(CC)c3ccccc23)sc2c1CCC2 | 85% (active)
Clc1ccc(C=NC23CN4CN(CN(C4)C2)C3)cc1 | inactive

SMILES | remaining BAM8-22 calcium response % of control (hits give low values)
COC(=O)c1sccc1NS(=O)(=O)c1ccc(F)cc1F | 80% (active)
COc1ccc(C(=O)Nc2c(N)nc(SCC(=O)N3CCC(C)CC3)[nH]c2=O)cc1OC | 83.1% (active)
CCOC1CCCCC1NS(=O)(=O)c1ccc(Cl)cc1 (stereo unspecified) | inactive
CC(C)(C)n1c(=O)[nH]c2c(c1=O)CCC2 | inactive
O=c1cc(CSc2ccccn2)nc(N2CCN(c3ccccc3)CC2)[nH]1 | inactive
COc1cccc(CNC(=O)C2CCN(S(=O)(=O)c3cccc4cccnc34)CC2)c1 | inactive
COCCCNC(=O)C1CCN(c2ccc(N3CCOCC3)nn2)CC1 | inactive
CCC1CCCCN1CCNC(=O)c1[nH]c(C)c(C(C)=O)c1C (stereo unspecified) | inactive
Clc1ccc(-c2nc3ccccn3c2CN2CCSCC2)cc1 | inactive
O=C1CCCc2c1nc(-c1cccc(Cl)c1)n2O | inactive
C=CCOc1cccc(C2C(C(=O)c3ccc(C)o3)=C(O)C(=O)N2c2nnc(C)s2)c1 (stereo unspecified) | 63.9% (active)
CCC(C)c1ccccc1N1CC(C(=O)N2CCN(S(=O)(=O)c3ccc(F)cc3)CC2)CC1=O (stereo unspecified) | 84.2% (active)
Cc1ccc(Nc2nc(-c3ccc(O)cc3O)cs2)nc1 | 82.3% (active)
Cc1cccn2c(=O)c(/C=C3\SC(=S)N(CC(C)C)C3=O)c(NCCCOC(C)C)nc12 | 63.8% (active)
CCCCCCCCCCOC(=O)Cn1c(COc2ccc(C)cc2)[n+](C)c2ccccc21 | inactive
CCCCCCCCCCOC(=O)Cn1c(COc2cccc(OC)c2)[n+](C)c2ccccc21 | 53.5% (active)
O=C(CN1CCN(c2ccc(Cl)cc2)CC1)N1CCCC1 | inactive
COc1cc(C2/C(=C(\O)c3ccc4c(c3)CC(C)O4)C(=O)C(=O)N2Cc2ccco2)ccc1O (stereo unspecified) | inactive
CC1CCN(S(=O)(=O)c2nnc(NC(=O)COc3ccccc3F)s2)CC1 | inactive
CCN(C(=O)CSc1nnc2ccccn12)C1CCS(=O)(=O)C1 (stereo unspecified) | inactive
O=C(Cc1nc2ccccc2[nH]c1=O)c1ccc(Cl)cc1 | 64.3% (active)
S=C(NCc1ccc(Cl)cc1)NC12CC3CC(CC(C3)C1)C2 | 68.5% (active)
Cc1cccc(NC(=O)COc2ccccc2C)n1 | inactive
CCc1cc2c(SCC(=O)Nc3ncc(Cl)c(C)c3Cl)ncnc2s1 | inactive

SMILES | remaining BAM8-22 calcium response % of control (hits give low values)
CN(C)CCn1c(=S)[nH]c2ccc(Cl)cc2c1=O | inactive
COc1ccc([N+](=O)[O-])cc1NC(=O)COC(=O)/C=C/c1ccco1 | inactive
O=C(COC(=O)C1CCN(S(=O)(=O)c2ccc3c(c2)OCCO3)CC1)Nc1ccccc1OC(F)F | inactive
Cc1ccc2nc(-c3ccc(NC(=O)c4cccnc4)cc3)oc2c1 | 67.5% (active)
COc1ccc(-n2c(SCC(=O)NCc3ccco3)nnc2-c2c[nH]c3ccccc23)cc1 | inactive
FC(F)Oc1ccc(NC(=S)NCc2ccco2)cc1Cl | inactive
O=C(CSc1ncccn1)NC(=O)NCc1ccccc1 | inactive
COc1ccc(C(=O)CSc2n[nH]c(N)n2)cc1 | inactive
O=C(CN1CCN(c2ccccn2)CC1)NC1CCCCC1 | inactive
CCOC(=O)c1cn(Cc2cccc(C)c2)nn1 | inactive
CC(C)OCCCNc1ncnc2c1[nH]c1ccc(F)cc12 | inactive
Cc1cc(Br)ccc1NC(=O)c1cnc(N2CCN(c3ccccn3)CC2)c2ccccc12 | 72.4% (active)
Cc1nc(N2CCN(c3ccccn3)CC2)c2c(C)c(C(=O)Nc3ccc(F)c(Cl)c3)sc2n1 | 70.4% (active)
O=C(Nc1ccccc1Cl)N1CCN(c2ccc3nncn3n2)CC1 | inactive
C=CCSc1nc(Cc2ccc(Cl)cc2)nc2ccccc12 | inactive
COC(=O)c1c(NC(=O)c2c(Cl)cnn2C)sc(C)c1C | inactive
COCCNC(=O)Nc1ccc2nc(-c3ccco3)c(-c3ccco3)nc2c1 | inactive
Cc1ccc2cc(/C=N/Nc3ccc(C(=O)O)cc3)c(Cl)nc2c1 | 37.2% (active)
Cc1ccc(-c2nn(C(C)(C)C)c3ncnc(N)c23)cc1 | inactive
O=C(c1ccc(O)cc1)c1ccc(C(=O)O)c(C(=O)O)c1 | inactive
O=S(=O)(c1ccc2ccccc2c1)N1CCN(S(=O)(=O)N2CCOCC2)CC1 | inactive
CCOc1cc(-c2conc2N)cc(OCC)c1OCC | inactive
CCOC(=O)C1=C(O)CSC1=Nc1cccc(Cl)c1 | inactive
O=C(CSc1c2c(nc3ccc(Cl)cc13)CCCC2)NCc1ccco1 | inactive

SMILES | remaining BAM8-22 calcium response % of control (hits give low values)
CCc1nnc(NC(=O)CSc2nc3c(c(=O)n2-c2ccccc2OC)SCC3)s1 | inactive
Cc1cc(Nc2cc(N3CCN(C)CC3)nc(Sc3ccc(NC(=O)C4CC4)cc3)n2)n[nH]1 | 84% (active)
Cc1cc(C)n(CCNC(=O)CC2C(=O)NCCN2Cc2ccc(C)o2)n1 (stereo unspecified) | inactive
COc1ccc(S(=O)(=O)N2CCN(C(=O)NC3CCCCC3)CC2)cc1 | inactive
CC(=O)N(C)c1ccc(NC(=O)C(F)(F)F)cc1 | inactive
CCOC(=O)c1c(NC(=O)CNC2CCCc3ccccc32)sc(C(N)=O)c1C (stereo unspecified) | inactive
COc1ccc(S(=O)(=O)N2CCOCC2)c(C)c1C | inactive
O=C(c1cccs1)C1C(c2ccc(Br)cc2)NC(=S)NC1(O)C(F)(F)F (stereo unspecified) | inactive
COc1cc2c(cc1O)C(SC)=NC(C)(C)C2 | 85.2% (active)
Cc1ccc(C(C(=O)NC2CCCCC2)N(C(=O)c2csnn2)C2CC2)o1 (stereo unspecified) | inactive
O=C(Nc1ccc(Br)cc1F)C1CC(=O)N(C2CCCCC2)C1 (stereo unspecified) | inactive
O=C(Nc1ccc(Cl)cc1)Nc1ccc(Oc2cccnc2)nc1 | 80.3% (active)
CCOc1ccc(NC(=O)CCNC(=O)c2ccc(Br)cc2)cc1 | inactive
O=C(COc1ccc(Cl)cc1)NC(=S)Nc1ccccc1N1CCOCC1 | inactive
O=C(Cc1ccccn1)c1ccc(O)cc1O | 77.8% (active)
O=C(O)CSC(NC(=O)c1cccnc1)(C(F)(F)F)C(F)(F)F | inactive
N#CC1=C(N)Oc2c(sc3ccccc23)C1c1ccco1 (stereo unspecified) | inactive
COCC(C)NC(=O)c1ccc(Cl)c(Cl)c1 (stereo unspecified) | inactive
Cc1ccc(C(=O)COC(=O)CCN2C(=O)C3C4CC(C(Br)C4Br)C3C2=O)cc1 (stereo unspecified) | inactive
COc1ccc(C(=O)NC2CCCc3c2cnn3-c2cccc(C)c2C)c(OC)n1 (stereo unspecified) | 28.5% (active)
